Only a selection was taken, and hits are over-represented in it overall.
Tb PYK inh: T. brucei pyruvate kinase inhibition; TbPYK enzyme, Kinase-Glo Plus ATP luminescence, 45 min; Potency, µM (titrated, usually from 76.8 µM), inactives show at the highest dose activity, negative = inhibition, actives largely listed as inhibitors; Q57TT1; actives 0.12% (n = 410,000); also: potency is read from the fitted curve at half-maximal effect; % is scaled to controls: 0 for no effect and ±100 for the full control effect; nearly all actives have a fitted effect of over 50% in size
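ADP (130 uM final) triggers the TbPYK reaction after compound addition; incubation is 45 min at room temperature. Kinase-Glo Plus is then added and luminescence imaged. Normalized data are fitted to concentration-effect curves.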
SARS PLpro yeast: SARS-CoV PLP inhibition in yeast. S. cerevisiae expressing SARS-CoV PLpro, growth rescue. Potency, µM (titrated, usually from 32.9 µM), for inactives: top-dose activity, positive = growth rescue, most hits filed as activators. actives 0.19% (n = 330,000). AID 485353; calls by dose curve; also: potency is read from the fitted curve at half-maximal effect; 0% is about no effect; nearly all actives have a fitted effect of over 55% in size
LmPK inhibitor: inhibitors of Leishmania mexicana pyruvate kinase | AID 1721 | Potency, µM (highest dose often 57.5 µM), for inactives: top-dose activity change, negative = inhibition, usual class: inhibitors | Q27686 | purified LmPK, Kinase-Glo ATP luminescence, 1 h | actives 0.37% (n = 290,000); also: potency is read from the fitted curve at half-maximal effect; % is scaled to controls: 0 for no effect and ±100 for the full control effect
Target sequence (Q27686 whole entry, looked up): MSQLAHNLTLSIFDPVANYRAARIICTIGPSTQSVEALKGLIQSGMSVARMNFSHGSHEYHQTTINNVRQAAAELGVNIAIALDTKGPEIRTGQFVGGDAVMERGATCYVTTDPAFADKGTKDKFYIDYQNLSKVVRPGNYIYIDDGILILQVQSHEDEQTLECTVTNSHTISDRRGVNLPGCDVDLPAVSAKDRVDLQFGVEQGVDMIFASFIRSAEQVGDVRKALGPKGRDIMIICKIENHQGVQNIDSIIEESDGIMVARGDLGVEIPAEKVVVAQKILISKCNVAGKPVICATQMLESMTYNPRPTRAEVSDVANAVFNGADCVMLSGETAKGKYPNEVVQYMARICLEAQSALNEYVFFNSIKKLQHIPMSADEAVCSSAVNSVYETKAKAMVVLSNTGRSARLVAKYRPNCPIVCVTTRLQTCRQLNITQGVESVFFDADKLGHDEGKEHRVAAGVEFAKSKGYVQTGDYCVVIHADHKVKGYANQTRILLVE
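Pyruvate kinase activity monitored as ATP production (luciferase luminescence). Conditions: 0.1 nM enzyme, 0.5 mM PEP, 0.1 mM ADP, 1 h, RT; normalized against uninhibited and no-enzyme wells.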
CHX counter: counter-screen hit for Shiga toxin inhibitors, cycloheximide | cell reporter, cycloheximide protein synthesis inhibition counterscreen | max response, % | actives 12% (n = 300,000) | AID 2314; in the data active = max response mostly above about 13%, no sharp cut-off; inactive = mostly below about 14%; also: read at 38.3 µM for the half of the compounds with a filed dose; 0% is about no effect
Shiga inhibitor: blocks Shiga toxin action in Vero cells | Vero cells, Shiga toxin protein synthesis inhibition reporter | inhibition, % at 38.7 µM | actives 9.2% (n = 290,000) | AID 2315; in the data active = inhibition mostly above about 28%, no sharp cut-off; inactive = mostly below about 43%; also: 0% is about no effect
NS1 inh: inhibitors of influenza NS1 protein function. actives 0.4% (n = 270,000). Potency, µM (top dose mostly 46.1 µM), for the others: at the top dose activity, positive = more growth; calls by dose curve; also: potency is read from the fitted curve at half-maximal effect; actives are rising curves; nearly all actives have a fitted effect of over 50% in size
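Recovery from NS1-induced slow growth read by OD600 in budding yeast switched to galactose assay medium (pH 6.0, -URA) at 1:100 dilution. Compound 23 nl per well; the matching strain lacking NS1 serves as control.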
* = called active by the depositor; i = inactive; ? = inconclusive; . = no result shown; [ ] = dose if it differs, or a comment. Unless noted, calls follow the shape of the dose curve; as a rule, active = well fitted curve in the direction sought with a large enough effect; inconclusive = small, poorly fitted or top-dose-only effect, or another doubt; inactive = no such curve, though single readings can be large; an effect the other way counts as inactive or inconclusive.

SMILES | Tb PYK inh | SARS PLpro yeast | LmPK inhibitor | CHX counter | Shiga inhibitor | NS1 inh
COC(=O)c1c(C)[nH]c(O)c1C=Nc1ccc(Oc2ccccc2)cc1 | -0.4% | -0.1% | -2.7% | 13.1 | 40.1 | .
N#CCSc1nc(-c2ccccc2)cs1 | -0.5% | -5.7% | -1.7% | 29.6* | 49.8* | -17.2%
O=C1CSC(c2ccccn2)N1c1cccc(Cl)c1 (centres undefined) | -2.2% | -0.1% | -8.7% | -2.1 | 32.3 | -7.4%
O=[N+]([O-])c1cccc(N=Cc2ccccc2)c1 | 2.5% | . | . | . | . | .
COc1ccc(N2CCN(C(=O)CSc3ncccc3-c3nc4ccccc4[nH]3)CC2)cc1 | -3.7% | 9.0% | -0.6% | 21.0* | 24.0 | -18.8%
O=C(c1ccc2c(c1)OCO2)N1CCc2ccccc21 | -7.6% | 0.9% | -3.4% | 29.2 | 58.7* | -5.5%
CC(C)(C)OC(=O)N/N=C/c1ccc(N2CCOCC2)s1 | -8.8% | 7.6% | -1.0% | 55.3* | 88.6* | ?
O=C(COc1ccc2ccc(=O)oc2c1)c1ccccc1 | -5.9% | 1.0% | 7.5% | 22.8* | 31.3 | -2.1%
CCc1ccc(C(=O)Nn2cnc3ccccc3c2=O)cc1 | 9.0% | -0.6% | 0.3% | 53.6* | 109.0* | -4.1%
COc1ccc(CCNC(=O)Cc2ccc(NS(=O)(=O)c3ccc(F)cc3)cc2)cc1OC | -1.5% | -2.0% | . | . | . | .
Cc1nc2c(c(C)c1CCC(=O)N1CCN(c3ccccc3)CC1)c(=O)n(C)c(=O)n2C | 6.2% | . | . | . | . | .
CN(CC(=O)NCc1cccnc1)S(=O)(=O)c1ccccc1 | -5.3% | 2.0% | 7.5% | -0.4 | -14.6 | 2.0%
CCC1SC(=NC(=O)c2ccc(Cl)c(Cl)c2)NC1=O (centres undefined) | 7.4% | -18.1% | 2.3% | 20.1* | 43.3 | -70.6%
CC(=O)N/C(N)=N/c1nc2cc(C)ccc2o1 | -2.7% | 0.2% | -5.4% | 36.8* | 63.4* | 4.1%
COc1ccccc1N1CCN(Cc2cc(=O)oc3cc(C)cc(C)c23)CC1 | -10.2% | . | . | . | . | .
O=C(Nc1cc(-c2nc3cc(Cl)ccc3o2)ccc1Cl)c1cc2ccccc2o1 | 4.9% | . | . | . | . | .
CCc1c2c(nc3ccc(OC(=O)N4CCC(N5CCCCC5)CC4)cc13)-c1cc3c(c(=O)n1C2)COC(=O)C3(O)CC (centres undefined) | . | . | . | -5.5 | -10.1 | .
Cc1cc(C(=O)Nc2ccc3[nH]ccc3c2)no1 | -0.7% | -2.3% | -0.2% | 45.7* | 74.2* | -0.6%
Cc1ccc(OCC(=O)Nc2ccc3c(c2)CCC3)c([N+](=O)[O-])n1 | -3.6% | 0.2% | 4.0% | 39.9* | 66.7* | .
O=c1cc2nc(-c3ccccc3)nc(SCc3cccc(Br)c3)n2[nH]1 | -6.0% | . | . | . | . | .
COc1ccc(NC(=O)CN(C)S(=O)(=O)c2cccs2)cc1 | -7.4% | -13.4% | -0.1% | 28.7* | 40.1* | -4.0%
CC(=O)c1ccc(NC(=S)NNC(=O)c2ccncc2)cc1 | -30.1% | -11.9% | -7.1% | 15.9* | 17.8 | -3.5%
O=C(COCc1cc(-c2ccc(F)cc2)on1)Nc1cc(F)ccc1F | 3.2% | . | . | . | . | .
NC(=O)c1ccsc1NC(=O)COC(=O)CCc1ccccc1 | 2.3% | . | . | . | . | .
COc1cccc(OCc2cc(C(=O)N3CCC(c4ccncc4)CC3)no2)c1 | 1.4% | -8.5% | -0.5% | 15.5 | -3.3 | -15.5%
SMILES | Tb PYK inh | SARS PLpro yeast | LmPK inhibitor | CHX counter | Shiga inhibitor | NS1 inh
CC(=O)n1c2ccccc2c2nc3ccccc3nc21 | -6.5% | 1.4% | -1.4% | 26.0* | . | 5.0%
O=C(CSc1n[nH]c(-c2ccncc2)n1)Nc1ccccc1C(F)(F)F | -4.1% | 0.9% | -1.0% | -3.4 | -4.6 | 6.3%
O=C(O/N=C(\c1ccccc1)c1ccccn1)c1ccc(Cl)c(Cl)c1 | -2.1% | -17.0% | 4.0% | 2.5 | -12.4 | -0.3%
COc1ccc(C(=O)OCC[N+]2(C)CCCCC2)cc1 | -3.5% | -2.2% | -0.9% | 43.8* | 106.6* | .
CC(C)(C)N=Cc1cc(-c2ccccc2)sc1O | -2.3% | -1.6% | -5.3% | 38.2* | 71.1* | -8.1%
CSc1ccc(CN(C)C(=O)c2cc(=O)c3ccccc3o2)cc1 | 0.0% | -12.7% | -1.2% | -1.1 | 11.1 | -18.6%
COc1ccc(CCOC(=O)c2cccc(NC(C)=O)c2)cc1 | 2.0% | -5.2% | -6.9% | 36.2* | 52.1* | -50.1%
NS(=O)(=O)c1ccc(N2C(=O)C(=O)/C(=C(/O)c3ccccc3)C2c2ccc(Cl)cc2)cc1 (centres undefined) | 6.5% | 0.7% | 9.8% | 11.2* | 25.0 | ?
O=C(COC(=O)c1cccs1)NCc1ccc2c(c1)OCO2 | 3.9% | -4.8% | 0.5% | 40.0* | 68.7* | -6.0%
O=C(NCC1CCCN1S(=O)(=O)c1cccs1)C(=O)Nc1ccccc1F (centres undefined) | -4.1% | . | . | . | . | .
Cc1ccc(NC(=O)c2ccc(Cl)c(NC(=O)c3cccs3)c2)cc1 | -3.6% | -12.7% | -5.1% | 52.6* | 45.4 | -41.1%
Cc1ccc(NC(=O)CCc2c(C)nn(-c3ccc(N4CCOCC4)nn3)c2C)cc1F | -1.2% | 5.8% | 4.2% | 40.7* | 68.5* | 11.4%
CC(C)CC(OC(=O)c1nsc(Cl)c1Cl)C(=O)NCC1CCCO1 (centres undefined) | 1.7% | -5.6% | -4.1% | -5.2 | -16.0 | -9.1%
COc1ccc(-c2nnc(NC(=O)c3c(OC)cccc3OC)s2)cc1 | -0.2% | 8.4% | 2.9% | 0.8 | 33.4 | 7.4%
COc1ccccc1C(=O)Nc1nnc(-c2ccccc2)s1 | -1.2% | -10.7% | 5.8% | 34.9* | . | -30.4%
COc1ccc(/C=C(\C#N)C(=O)N2CCOCC2)cc1Br | -6.2% | -5.8% | -3.5% | -1.6 | -14.1 | -35.9%
Cc1c(C(=O)NCc2ccccn2)oc2ccccc12 | -14.6% | -0.7% | -7.3% | 31.7* | 39.2* | -3.1%
O=C(Nc1ccnn1C1CCN(Cc2ccccc2F)CC1)C1CCCC1 | -0.5% | 0.0% | -9.1% | -3.9 | -3.5 | 2.7%
CCS(=O)(=O)c1ccc(O)c(NC(=O)Nc2cccc3ccccc23)c1 | -1.5% | 2.3% | -8.1% | -1.4 | -5.5 | -1.2%
C=CCN1c2ccccc2[C@]23C[C@@H](C(=O)OC)N(S(=O)(=O)c4ccc(C#N)cc4)C2=NC(C(=O)OC)=C(C(=O)OC)[C@H]13 | . | . | -6.3%[11.5 µM] | . | . | .
CCOc1cccc(/C=N/NS(=O)(=O)c2ccc(C)c([N+](=O)[O-])c2)c1O | 2.5% | -1.0% | 8.5% | 8.4 | 17.8 | .
Cc1cc(C)n2ncc(C(=O)Nc3cccc(O)c3)c2n1 | -5.4% | 2.5% | 2.9% | 9.6 | -18.1 | 14.2%
O=C(O)CC1NC(=S)N(Cc2ccccc2)C1=O (centres undefined) | 1.6% | . | . | . | . | .
CC(C)c1ccc(C(=O)OCC(=O)NC2CCCC2)cc1 | 0.0% | -1.6% | 2.4% | 27.3* | 31.0 | -5.4%
CC(C)Nc1ccc(Nc2ccnc3cc4ccccc4cc23)cc1 | 0.3% | -1.3% | -3.3% | 8.9 | 9.3 | -9.3%
CC1=NN(C(N)=S)C(=O)C1N=Nc1ccc([N+](=O)[O-])cc1 (centres undefined) | -10.4% | 1.4% | -3.0% | 53.4* | 38.7* | -4.7%
O=C(N/N=C/c1ccco1)c1ccccc1OCc1ccc(Br)cc1 | -2.3% | -16.2% | -4.9% | 33.1* | 117.9* | -3.3%
CC1(C)NC(=O)N(CCCOc2ccc3c(c2)CCC3)C1=O | -0.2% | -4.8% | 0.2% | 34.2* | 58.9* | -21.3%
